High-throughput results (PubChem BioAssay)
GLP-1R inv ag = qHTS of GLP-1 Receptor Inverse Agonists (Inhibition Mode). HEK293 GLP-1R CRE-luciferase, luminescence, 24 h; GLP-1R form is constitutively active. Glucagon-like peptide 1 receptor (Homo sapiens), P43220. 1.6% of 410,000 active. Potency, µM (series often up to 38.3 µM), most hits filed as inhibitors; further: nearly all actives have a fitted effect of over 55% in size
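Seeding at 200 cells/uL, 12 h culture, 24 hr compound treatment, then luciferase reagent and a luminescence read; cells are HEK293 stably expressing a constitutively active GLP-1R plus cAMP-responsive luciferase.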
Gal4-VP16 FLuc = VP16 counterscreen qHTS for inhibitors of ROR gamma transcriptional activity | Drosophila S2 Gal4-VP16 UAS-luciferase, luminescence, 20 h | Potency, µM (series often up to 53.6 µM), hits mostly inhibitors | 3.5% of 310,000 active | AID 2546, 2010;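 further: Gal4-VP16 expression switched on by copper sulfate through the metallothionein promoter; nearly all actives have a fitted effect of over 50% in size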
RORgamma inh = qHTS for inhibitors of ROR gamma transcriptional activity. Nuclear receptor ROR-gamma (Mus musculus), P51450. Drosophila S2 Gal4-RORgamma UAS-luciferase reporter, 20 h. Potency, µM (top dose mostly 53.6 µM), most hits filed as inhibitors. 5.4% of 310,000 active. AID 2551, 2010; further: nearly all actives have a fitted effect of over 60% in size
Target sequence (P51450 whole entry, looked up, the tested form may be a part): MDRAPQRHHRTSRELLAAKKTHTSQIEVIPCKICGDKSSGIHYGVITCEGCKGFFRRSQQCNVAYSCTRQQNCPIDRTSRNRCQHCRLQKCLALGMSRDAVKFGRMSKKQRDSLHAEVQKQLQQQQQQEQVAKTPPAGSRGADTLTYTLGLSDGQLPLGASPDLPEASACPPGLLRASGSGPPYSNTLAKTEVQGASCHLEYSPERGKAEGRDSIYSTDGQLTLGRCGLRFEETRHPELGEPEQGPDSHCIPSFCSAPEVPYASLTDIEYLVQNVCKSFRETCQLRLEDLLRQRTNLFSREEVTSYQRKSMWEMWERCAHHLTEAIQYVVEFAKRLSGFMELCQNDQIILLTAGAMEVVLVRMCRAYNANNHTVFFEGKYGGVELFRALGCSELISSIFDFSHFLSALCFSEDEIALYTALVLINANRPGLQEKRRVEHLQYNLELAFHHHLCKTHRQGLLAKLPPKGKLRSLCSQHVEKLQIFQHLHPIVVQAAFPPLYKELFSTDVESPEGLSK
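Drosophila S2 cells stably expressing Gal4-DBD/mouse RORγ fusion under metallothionein promoter plus UAS-luciferase; compound 1 h, then 700 uM CuSO4 induction for 20 h at ambient temperature; inhibition read as reduced luminescence.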
HEK293 tox = qHTS of GLP-1 Receptor Inverse Agonists: Cytotox Screen; HEK293 cAMP-luciferase reporter cells, luminescence, 24 h; Potency, µM (series often up to 38.3 µM), actives largely listed as inhibitors; 0.13% of 410,000 active;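 further: loss of luciferase light is scored as toxicity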
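Here, cytotoxicity is scored as loss of luminescence. The MLSMR collection was tested on cells seeded in medium containing 10% Nu serum, with a 24 hr compound exposure preceded by 12 hours of culture.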
GLP-1R agonist = qHTS of GLP-1 Receptor Agonists; Glucagon-like peptide 1 receptor (Homo sapiens), P43220; HEK293 GLP-1R CRE-luciferase, luminescence, 4-6 h; cells express a hypersensitive GLP-1R form; Potency, µM (top dose mostly 45.6 µM), usual class: activators; 0.007% of 380,000 active
Large screens that a line does not name were inactive; ! = repeats disagree. In the library only some 5.9% were active in any assay of this set; here they are far more common. The call rests on the fitted dose curve; in most records, active means well fitted curve in the direction sought with a large enough effect; inconclusive means small, poorly fitted or top-dose-only effect, or another doubt; inactive means no such curve, though single readings can be large; an effect the other way counts as inactive or inconclusive.

COc1ccc(CNC(=O)CN2C(=O)COc3ccc(S(=O)(=O)N4CCCCCC4)cc32)cc1	none (no result: Gal4-VP16 FLuc, RORgamma inh, GLP-1R agonist)
O=c1c2cn[nH]c2[nH]c(=S)n1-c1ccccc1F	none
CCCCOc1ccc(CSC(CC(=O)O)C(=O)O)cc1 (stereo not drawn)	RORgamma inh 2.2µM
CCOC(=O)C1=C(C)NC(C)=C(C(=O)OCC)C1/C=C/c1ccccc1	none
COc1ccc(C2=C(C)C(=O)N(Cc3ccc(C(=O)NC(C)c4ccccc4)cc3)S2(=O)=O)cc1 (stereo not drawn)	none (no result: Gal4-VP16 FLuc, RORgamma inh, GLP-1R agonist)
CC(=O)OC[C@@H]1O[C@@H](O/N=C2/C[C@@H](O)[C@@H](O)[C@@H]3[C@@H]4C(=O)N(c5cccc(Oc6ccccc6)c5)C(=O)[C@H]4CC[C@H]23)[C@H](OC(C)=O)[C@H](OC(C)=O)[C@@H]1OC(C)=O	none (no result: GLP-1R inv ag, HEK293 tox, GLP-1R agonist)
COCCn1c(SCC(=O)N2CCC(C)CC2)nc2ccccc2c1=O	HEK293 tox inconclusive
COc1cccc(/C(O)=C/c2nc3ccc(C(=O)NCCc4ccc(Cl)cc4)cc3[nH]c2=O)c1	Gal4-VP16 FLuc 14µM, RORgamma inh inconclusive
Cc1ccc(Nc2c3c(nc4ncnn24)CC(C)CC3)cc1 (stereo not drawn)	Gal4-VP16 FLuc inconclusive, RORgamma inh 18µM
COCCN(Cc1ccccc1)C(=O)c1cccc(S(=O)(=O)N2CCN(c3ccccc3)CC2)c1	GLP-1R inv ag 10µM (no result: Gal4-VP16 FLuc, RORgamma inh)
CCCc1ccc(Oc2c(-c3ccc(O)c(C)c3O)n[nH]c2C)cc1	GLP-1R inv ag inconclusive, Gal4-VP16 FLuc inconclusive, RORgamma inh 18µM
C[C@@]12CCC(=O)C=C1CC[C@@H]1[C@@H]2[C@H](O)C[C@]2(C)[C@@H]1CC[C@]2(O)C(=O)CO	none (no result: GLP-1R inv ag, HEK293 tox, GLP-1R agonist)
Fc1ccc(NC(=S)Nc2ccc3nccnc3c2)cc1	none
Cc1ccc(NC(=S)Nc2ccc(F)cc2)cc1C	GLP-1R inv ag inconclusive, Gal4-VP16 FLuc 7.1µM, RORgamma inh 7.1µM, HEK293 tox inconclusive
CN1CCN(CCOCCOc2c(Cl)cc(Cl)cc2Cl)CC1	GLP-1R inv ag 11.2µM (no result: Gal4-VP16 FLuc, RORgamma inh)
Cc1ccc(C(=O)Nc2nc3ccc(S(C)(=O)=O)cc3s2)s1	Gal4-VP16 FLuc inconclusive, RORgamma inh 3.2µM
Cc1ccc(C)c(Nc2nnc(-c3ccc(C)c(S(=O)(=O)N4CCN(C)CC4)c3)c3ccccc23)c1	none (no result: Gal4-VP16 FLuc, RORgamma inh, GLP-1R agonist)
COc1ccc(NC(=S)NCC(O)c2ccccc2)c(OC)c1 (stereo not drawn)	none
COc1ccc(N(C(C)C(=O)N/N=C/c2ccc(OCC(C)C)cc2)S(C)(=O)=O)cc1 (stereo not drawn)	GLP-1R inv ag inconclusive, Gal4-VP16 FLuc inconclusive
CSCCC1NC(=O)N(CC(=O)Nc2c(Cl)cc(Cl)cc2Cl)C1=O (stereo not drawn)	none
Cc1cc(N2CCN(C)CC2)nc2ccc(NC(=O)Nc3ccccc3)cc12	GLP-1R inv ag inconclusive (no result: Gal4-VP16 FLuc, RORgamma inh, GLP-1R agonist)
CCOc1ccc(OCC(=O)Nc2ccccc2N2CCCC2)cc1	GLP-1R inv ag 10µM (no result: Gal4-VP16 FLuc, RORgamma inh)
CNC(=S)N1N=C(c2ccc(C)cc2)CC1c1ccc(OC)cc1 (stereo not drawn)	GLP-1R inv ag 10µM, RORgamma inh 11µM
COc1ccc2c(c1)c(=O)oc1cc(OCC(=O)N3CCCC(C)C3)ccc12 (stereo not drawn)	Gal4-VP16 FLuc 10µM
Cn1c(=O)oc2cc(S(=O)(=O)NC(Cc3ccccc3)C(=O)NCc3ccccc3Cl)ccc21 (stereo not drawn)	none (no result: Gal4-VP16 FLuc, RORgamma inh, GLP-1R agonist)
Cc1cccc(N(C(=O)CNC(=O)c2ccco2)C(C(=O)NC2CCCCC2)c2cccnc2)c1 (stereo not drawn)	none
CCc1noc(-c2ccc(NCc3ccccc3)c([N+](=O)[O-])c2)n1	none (no result: Gal4-VP16 FLuc, RORgamma inh, GLP-1R agonist)
CCOc1cccc(/C=N/NC(=O)c2cccnc2)c1O	GLP-1R inv ag inconclusive, Gal4-VP16 FLuc 0.32µM, RORgamma inh 0.2µM, HEK293 tox inconclusive
Cc1cc(NC(=O)NC(=O)c2ccc(F)cc2F)n[nH]1	GLP-1R inv ag inconclusive, Gal4-VP16 FLuc inconclusive, RORgamma inh 8.9µM
S=C(N/N=C/c1ccc2c(c1)OCO2)NC1CC2CCC1C2 (stereo not drawn)	GLP-1R inv ag inconclusive, Gal4-VP16 FLuc 3.2µM, RORgamma inh 4.5µM, HEK293 tox inconclusive, GLP-1R agonist inconclusive
O=C(Nc1cccnc1)c1cc2c(s1)-c1ccccc1OC2	GLP-1R inv ag inconclusive, RORgamma inh 4.5µM
CN(C(=O)Cn1cc(S(=O)(=O)Cc2ccccc2Cl)c2ccccc21)c1ccccc1	GLP-1R inv ag inconclusive (no result: Gal4-VP16 FLuc, RORgamma inh, GLP-1R agonist)
